Assay results taken from paper PMC11006913.
Where a chain is given by its changes, count along the chain named.

Tests used:
Test in all cases: PBM; 200 nM protein, PBS
Conditions in all cases: dsDNA, one strand shown
SHOX [1] = target: SHOX (Homo sapiens, UniProt O15266 103-189)
SIX6 [2] = target: T1, SIX6 (Homo sapiens, UniProt O95475 114-200, L167I)
T1 sequence: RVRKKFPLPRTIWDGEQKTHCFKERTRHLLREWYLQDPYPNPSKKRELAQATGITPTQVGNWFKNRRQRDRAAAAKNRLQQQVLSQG

SIX6 [3] = target: T2, SIX6 (Homo sapiens, UniProt O95475 114-200, L143V)
T2 sequence: T1 sequence with L30V, I54L

SIX6 [4] = target: T3, SIX6 (Homo sapiens, UniProt O95475 114-200, H141N)
T3 sequence: T1 sequence with H28N, I54L

SIX6 [5] = target: T4, SIX6 (Homo sapiens, UniProt O95475 114-200, T165P)
T4 sequence: T1 sequence with T52P, I54L

SIX6 [6] = target: T5, SIX6 (Homo sapiens, UniProt O95475 114-200, L167M)
T5 sequence: T1 sequence with I54M

SIX6 [7] = target: T6, SIX6 (Homo sapiens, UniProt O95475 114-200, L143M)
T6 sequence: T1 sequence with L30M, I54L

SIX6 [8] = target: T7, SIX6 (Homo sapiens, UniProt O95475 114-200, L143I)
T7 sequence: T1 sequence with L30I, I54L

SIX6 [9] = target: T8, SIX6 (Homo sapiens, UniProt O95475 114-200, T165G)
T8 sequence: T1 sequence with T52G, I54L

SIX6 [10] = target: T9, SIX6 (Homo sapiens, UniProt O95475 114-200, T139Q)
T9 sequence: T1 sequence with T26Q, I54L

SIX6 [11] = target: T10, SIX6 (Homo sapiens, UniProt O95475 114-200, T165A)
T10 sequence: T1 sequence with T52A, I54L

SHOX [12] = target: SHOX (Homo sapiens, UniProt O15266 103-189, R173C)
SIX6 [13] = target: T11, SIX6 (Homo sapiens, UniProt O95475 114-200, L167V)
T11 sequence: T1 sequence with I54V

SIX6 [14] = target: T12, SIX6 (Homo sapiens, UniProt O95475 114-200)
T12 sequence: T1 sequence with I54L

SIX6 [15] = target: T13, SIX6 (Homo sapiens, UniProt O95475 114-200, T165I)
T13 sequence: T1 sequence with T52I, I54L

HOXA7 [16] = target: HOXA7 (Homo sapiens, UniProt P31268 116-202)
ALX3 [17] = target: ALX3 (Homo sapiens, UniProt O95076 139-225, N203Q)
HOXD13 [18] = target: HOXD13 (Homo sapiens, UniProt P35453 263-343, T313R)
HOXD13 [19] = target: HOXD13 (Homo sapiens, UniProt P35453 263-343)
ALX3 [20] = target: ALX3 (Homo sapiens, UniProt O95076 139-225)
ALX3 [21] = target: ALX3 (Homo sapiens, UniProt O95076 139-225, L168Q)
HOXD13 [22] = target: HOXD13 (Homo sapiens, UniProt P35453 263-343, T313A)
ALX3 [23] = target: ALX3 (Homo sapiens, UniProt O95076 139-225, L168V)
HOXA7 [24] = target: HOXA7 (Homo sapiens, UniProt P31268 116-202, W177C)
ALX3 [25] = target: ALX3 (Homo sapiens, UniProt O95076 139-225, N203S)
HOXB9 [26] = target: HOXB9 (Homo sapiens, UniProt P17482 171-250, T197M)
HOXB9 [27] = target: HOXB9 (Homo sapiens, UniProt P17482 171-250)
HOXB9 [28] = target: HOXB9 (Homo sapiens, UniProt P17482 171-250, R186Q)
NKX3-2 [29] = target: NKX3-2 (Homo sapiens, UniProt P78367 192-278, P234S)
NKX3-2 [30] = target: NKX3-2 (Homo sapiens, UniProt P78367 192-278)
Chain of NKX3-2 (Homo sapiens, UniProt P78367 192-278) (P78367 192-278): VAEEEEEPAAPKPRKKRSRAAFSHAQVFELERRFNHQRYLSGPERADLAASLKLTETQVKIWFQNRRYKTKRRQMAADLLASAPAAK

Chain of SHOX (Homo sapiens, UniProt O15266 103-189, R173C) (O15266 103-189 R173C): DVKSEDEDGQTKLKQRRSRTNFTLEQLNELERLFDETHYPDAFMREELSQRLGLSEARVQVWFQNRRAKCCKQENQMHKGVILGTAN
Chain of SHOX (Homo sapiens, UniProt O15266 103-189) (O15266 103-189): as the sequence (O15266 103-189 R173C) above, with C71R counted along it
Chain of ALX3 (Homo sapiens, UniProt O95076 139-225, N203Q) (O95076 139-225 N203Q): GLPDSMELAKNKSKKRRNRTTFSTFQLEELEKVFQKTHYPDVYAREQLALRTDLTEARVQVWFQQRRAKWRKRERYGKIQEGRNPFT
Chain of HOXD13 (Homo sapiens, UniProt P35453 263-343, T313A) (P35453 263-343 T313A): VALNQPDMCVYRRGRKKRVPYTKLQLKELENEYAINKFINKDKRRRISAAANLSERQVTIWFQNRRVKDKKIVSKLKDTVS
Chain of HOXA7 (Homo sapiens, UniProt P31268 116-202, W177C) (P31268 116-202 W177C): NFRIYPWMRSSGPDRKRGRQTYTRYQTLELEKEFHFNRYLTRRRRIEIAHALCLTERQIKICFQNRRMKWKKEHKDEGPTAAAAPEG
Chain of HOXB9 (Homo sapiens, UniProt P17482 171-250, T197M) (P17482 171-250 T197M): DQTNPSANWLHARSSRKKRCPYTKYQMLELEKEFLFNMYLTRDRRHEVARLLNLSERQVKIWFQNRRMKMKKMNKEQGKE
Chain of NKX3-2 (Homo sapiens, UniProt P78367 192-278, P234S) (P78367 192-278 P234S): as the sequence (P78367 192-278) above, with P43S counted along it
Chain of ALX3 (Homo sapiens, UniProt O95076 139-225) (O95076 139-225): as the sequence (O95076 139-225 N203Q) above, with Q65N counted along it
Chain of HOXA7 (Homo sapiens, UniProt P31268 116-202) (P31268 116-202): as the sequence (P31268 116-202 W177C) above, with C62W counted along it
Chain of HOXB9 (Homo sapiens, UniProt P17482 171-250) (P17482 171-250): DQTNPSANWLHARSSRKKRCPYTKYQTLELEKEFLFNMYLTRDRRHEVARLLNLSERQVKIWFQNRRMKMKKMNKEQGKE
Chain of HOXD13 (Homo sapiens, UniProt P35453 263-343) (P35453 263-343): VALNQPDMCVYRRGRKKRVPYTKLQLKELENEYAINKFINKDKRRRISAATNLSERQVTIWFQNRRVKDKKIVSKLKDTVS
Chain of ALX3 (Homo sapiens, UniProt O95076 139-225, L168Q) (O95076 139-225 L168Q): as the sequence (O95076 139-225 N203Q) above, with L30Q, Q65N counted along it
Chain of HOXD13 (Homo sapiens, UniProt P35453 263-343, T313R) (P35453 263-343 T313R): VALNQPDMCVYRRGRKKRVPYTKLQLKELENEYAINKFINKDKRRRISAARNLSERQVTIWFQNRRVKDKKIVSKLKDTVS
Chain of ALX3 (Homo sapiens, UniProt O95076 139-225, N203S) (O95076 139-225 N203S): as the sequence (O95076 139-225 N203Q) above, with Q65S counted along it
Chain of HOXB9 (Homo sapiens, UniProt P17482 171-250, R186Q) (P17482 171-250 R186Q): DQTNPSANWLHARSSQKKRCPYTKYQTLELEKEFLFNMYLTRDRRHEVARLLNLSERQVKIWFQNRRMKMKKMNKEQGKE
Chain of ALX3 (Homo sapiens, UniProt O95076 139-225, L168V) (O95076 139-225 L168V): as the sequence (O95076 139-225 N203Q) above, with L30V, Q65N counted along it

For CGACCGCC, the binding signal (SHOX [1]) was 7.14 upbm affinity estimate (log intensity, higher = more binding, comparable within an allelic series), the binding signal (SIX6 [2]) was 8.99 upbm affinity estimate (log intensity, higher = more binding, comparable within an allelic series) and the binding signal (SIX6 [3]) was 8.82 upbm affinity estimate (log intensity, higher = more binding, comparable within an allelic series). For the same sequence, the binding signal (SIX6 [4]) was 8.95 upbm affinity estimate (log intensity, higher = more binding, comparable within an allelic series), the binding signal (SIX6 [5]) was 8.87 upbm affinity estimate (log intensity, higher = more binding, comparable within an allelic series) and the binding signal (SIX6 [6]) was 9.03 upbm affinity estimate (log intensity, higher = more binding, comparable within an allelic series). The binding signal (SIX6 [7]) was 8.84 upbm affinity estimate (log intensity, higher = more binding, comparable within an allelic series), the binding signal (SIX6 [8]) was 8.91 upbm affinity estimate (log intensity, higher = more binding, comparable within an allelic series) and the binding signal (SIX6 [9]) was 9.05 upbm affinity estimate (log intensity, higher = more binding, comparable within an allelic series). For the same sequence, the binding signal (SIX6 [10]) was 8.92 upbm affinity estimate (log intensity, higher = more binding, comparable within an allelic series), the binding signal (SIX6 [11]) was 8.95 upbm affinity estimate (log intensity, higher = more binding, comparable within an allelic series) and the binding signal (SHOX [12]) was 7.26 upbm affinity estimate (log intensity, higher = more binding, comparable within an allelic series). The binding signal (SIX6 [13]) was 8.84 upbm affinity estimate (log intensity, higher = more binding, comparable within an allelic series), the binding signal (SIX6 [14]) was 8.95 upbm affinity estimate (log intensity, higher = more binding, comparable within an allelic series) and the binding signal (SIX6 [15]) was 9.02 upbm affinity estimate (log intensity, higher = more binding, comparable within an allelic series).
CCTCTCCG was tested, and the binding signal (SHOX [1]) was 6.97 upbm affinity estimate (log intensity, higher = more binding, comparable within an allelic series), the binding signal (SIX6 [2]) was 8.93 upbm affinity estimate (log intensity, higher = more binding, comparable within an allelic series) and the binding signal (SIX6 [3]) was 8.82 upbm affinity estimate (log intensity, higher = more binding, comparable within an allelic series). For the same sequence, the binding signal (HOXA7 [16]) was 8.27 upbm affinity estimate (log intensity, higher = more binding, comparable within an allelic series), the binding signal (SIX6 [4]) was 8.83 upbm affinity estimate (log intensity, higher = more binding, comparable within an allelic series) and the binding signal (SIX6 [5]) was 8.87 upbm affinity estimate (log intensity, higher = more binding, comparable within an allelic series). The binding signal (SIX6 [6]) was 8.89 upbm affinity estimate (log intensity, higher = more binding, comparable within an allelic series), the binding signal (SIX6 [7]) was 8.93 upbm affinity estimate (log intensity, higher = more binding, comparable within an allelic series) and the binding signal (SIX6 [8]) was 8.91 upbm affinity estimate (log intensity, higher = more binding, comparable within an allelic series). The binding signal (SIX6 [9]) was 8.85 upbm affinity estimate (log intensity, higher = more binding, comparable within an allelic series), the binding signal (SIX6 [10]) was 8.89 upbm affinity estimate (log intensity, higher = more binding, comparable within an allelic series) and the binding signal (ALX3 [17]) was 7.63 upbm affinity estimate (log intensity, higher = more binding, comparable within an allelic series). For the same sequence, the binding signal (HOXD13 [18]) was 9.4 upbm affinity estimate (log intensity, higher = more binding, comparable within an allelic series), the binding signal (SIX6 [11]) was 8.98 upbm affinity estimate (log intensity, higher = more binding, comparable within an allelic series) and the binding signal (SHOX [12]) was 7.06 upbm affinity estimate (log intensity, higher = more binding, comparable within an allelic series). The binding signal (HOXD13 [19]) was 9.42 upbm affinity estimate (log intensity, higher = more binding, comparable within an allelic series), the binding signal (SIX6 [13]) was 8.9 upbm affinity estimate (log intensity, higher = more binding, comparable within an allelic series) and the binding signal (ALX3 [20]) was 7.51 upbm affinity estimate (log intensity, higher = more binding, comparable within an allelic series). The binding signal (SIX6 [14]) was 8.77 upbm affinity estimate (log intensity, higher = more binding, comparable within an allelic series), the binding signal (ALX3 [21]) was 7.69 upbm affinity estimate (log intensity, higher = more binding, comparable within an allelic series) and the binding signal (SIX6 [15]) was 8.86 upbm affinity estimate (log intensity, higher = more binding, comparable within an allelic series). The binding signal (HOXD13 [22]) was 9.42 upbm affinity estimate (log intensity, higher = more binding, comparable within an allelic series), the binding signal (ALX3 [23]) was 7.6 upbm affinity estimate (log intensity, higher = more binding, comparable within an allelic series) and the binding signal (HOXA7 [24]) was 8.41 upbm affinity estimate (log intensity, higher = more binding, comparable within an allelic series). For the same sequence, the binding signal (ALX3 [25]) was 7.61 upbm affinity estimate (log intensity, higher = more binding, comparable within an allelic series).
In the case of GCCGGGCA, the binding signal (SHOX [1]) is reported as 7.25 upbm affinity estimate (log intensity, higher = more binding, comparable within an allelic series), the binding signal (HOXB9 [26]) is reported as 8.48 upbm affinity estimate (log intensity, higher = more binding, comparable within an allelic series) and the binding signal (HOXB9 [27]) is reported as 8.45 upbm affinity estimate (log intensity, higher = more binding, comparable within an allelic series). For the same sequence, the binding signal (SHOX [12]) was 7.18 upbm affinity estimate (log intensity, higher = more binding, comparable within an allelic series), the binding signal (HOXB9 [28]) was 8.59 upbm affinity estimate (log intensity, higher = more binding, comparable within an allelic series) and the binding signal (NKX3-2 [29]) was 10.6 upbm affinity estimate (log intensity, higher = more binding, comparable within an allelic series). The binding signal (NKX3-2 [30]) was 10.6 upbm affinity estimate (log intensity, higher = more binding, comparable within an allelic series).
For GTGCTTAA, the binding signal (SHOX [1]) was 9.04 upbm affinity estimate (log intensity, higher = more binding, comparable within an allelic series).
ACTGTTAA was tested, and the binding signal (SHOX [1]) was 8.56 upbm affinity estimate (log intensity, higher = more binding, comparable within an allelic series).
